From PubChem BioAssay
Active and inactive are the calls of the source.

Assays:
[1] = binders of probe aFSTL3 on microarray, primary screen, stem cell growth factor project, biochemical, small-molecule microarray, fluorescence 635/667 (AID 1064); conditions: higher = more signal;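 note: measures binding of the biotinylated anti-FSTL3 antibody to printed compounds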
[2] = binders from COS7 lysate, DM2A8 probe, primary screen, torsin A project, cell lysate, small-molecule microarray, fluorescence 635/667 (AID 1065); conditions: higher = more signal, COS7 lysate expressing mutant human TOR1A
[3] = binders of probe aFGF2 on microarray, primary screen, stem cell growth factor project, biochemical, small-molecule microarray, fluorescence 635/667 (AID 1067); conditions: higher = more signal;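 note: measures binding of biotinylated aFGF2 protein to printed compounds on slides; z-score merges feature fluorescence and signal-to-noise across triplicate slides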
[4] = binders of probe aFGF10 on microarray, primary screen, stem cell growth factor project, biochemical, small-molecule microarray, fluorescence 635/667 (AID 1071); conditions: higher = more signal;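 note: score merges 667 nm spot intensity and signal to noise from triplicate slides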
[5] = biological target: Neurogenic locus notch homolog protein 2 (Homo sapiens) (UniProt Q04721); assay: Notch2 binders on small-molecule microarrays, primary screen, biochemical, small-molecule microarray, 635 nm fluorescence, stem cell growth factors (AID 1073); conditions: Notch2 binding, higher = more signal
Sequence of Neurogenic locus notch homolog protein 2 (Homo sapiens) (Q04721 whole entry, looked up, canonical isoform): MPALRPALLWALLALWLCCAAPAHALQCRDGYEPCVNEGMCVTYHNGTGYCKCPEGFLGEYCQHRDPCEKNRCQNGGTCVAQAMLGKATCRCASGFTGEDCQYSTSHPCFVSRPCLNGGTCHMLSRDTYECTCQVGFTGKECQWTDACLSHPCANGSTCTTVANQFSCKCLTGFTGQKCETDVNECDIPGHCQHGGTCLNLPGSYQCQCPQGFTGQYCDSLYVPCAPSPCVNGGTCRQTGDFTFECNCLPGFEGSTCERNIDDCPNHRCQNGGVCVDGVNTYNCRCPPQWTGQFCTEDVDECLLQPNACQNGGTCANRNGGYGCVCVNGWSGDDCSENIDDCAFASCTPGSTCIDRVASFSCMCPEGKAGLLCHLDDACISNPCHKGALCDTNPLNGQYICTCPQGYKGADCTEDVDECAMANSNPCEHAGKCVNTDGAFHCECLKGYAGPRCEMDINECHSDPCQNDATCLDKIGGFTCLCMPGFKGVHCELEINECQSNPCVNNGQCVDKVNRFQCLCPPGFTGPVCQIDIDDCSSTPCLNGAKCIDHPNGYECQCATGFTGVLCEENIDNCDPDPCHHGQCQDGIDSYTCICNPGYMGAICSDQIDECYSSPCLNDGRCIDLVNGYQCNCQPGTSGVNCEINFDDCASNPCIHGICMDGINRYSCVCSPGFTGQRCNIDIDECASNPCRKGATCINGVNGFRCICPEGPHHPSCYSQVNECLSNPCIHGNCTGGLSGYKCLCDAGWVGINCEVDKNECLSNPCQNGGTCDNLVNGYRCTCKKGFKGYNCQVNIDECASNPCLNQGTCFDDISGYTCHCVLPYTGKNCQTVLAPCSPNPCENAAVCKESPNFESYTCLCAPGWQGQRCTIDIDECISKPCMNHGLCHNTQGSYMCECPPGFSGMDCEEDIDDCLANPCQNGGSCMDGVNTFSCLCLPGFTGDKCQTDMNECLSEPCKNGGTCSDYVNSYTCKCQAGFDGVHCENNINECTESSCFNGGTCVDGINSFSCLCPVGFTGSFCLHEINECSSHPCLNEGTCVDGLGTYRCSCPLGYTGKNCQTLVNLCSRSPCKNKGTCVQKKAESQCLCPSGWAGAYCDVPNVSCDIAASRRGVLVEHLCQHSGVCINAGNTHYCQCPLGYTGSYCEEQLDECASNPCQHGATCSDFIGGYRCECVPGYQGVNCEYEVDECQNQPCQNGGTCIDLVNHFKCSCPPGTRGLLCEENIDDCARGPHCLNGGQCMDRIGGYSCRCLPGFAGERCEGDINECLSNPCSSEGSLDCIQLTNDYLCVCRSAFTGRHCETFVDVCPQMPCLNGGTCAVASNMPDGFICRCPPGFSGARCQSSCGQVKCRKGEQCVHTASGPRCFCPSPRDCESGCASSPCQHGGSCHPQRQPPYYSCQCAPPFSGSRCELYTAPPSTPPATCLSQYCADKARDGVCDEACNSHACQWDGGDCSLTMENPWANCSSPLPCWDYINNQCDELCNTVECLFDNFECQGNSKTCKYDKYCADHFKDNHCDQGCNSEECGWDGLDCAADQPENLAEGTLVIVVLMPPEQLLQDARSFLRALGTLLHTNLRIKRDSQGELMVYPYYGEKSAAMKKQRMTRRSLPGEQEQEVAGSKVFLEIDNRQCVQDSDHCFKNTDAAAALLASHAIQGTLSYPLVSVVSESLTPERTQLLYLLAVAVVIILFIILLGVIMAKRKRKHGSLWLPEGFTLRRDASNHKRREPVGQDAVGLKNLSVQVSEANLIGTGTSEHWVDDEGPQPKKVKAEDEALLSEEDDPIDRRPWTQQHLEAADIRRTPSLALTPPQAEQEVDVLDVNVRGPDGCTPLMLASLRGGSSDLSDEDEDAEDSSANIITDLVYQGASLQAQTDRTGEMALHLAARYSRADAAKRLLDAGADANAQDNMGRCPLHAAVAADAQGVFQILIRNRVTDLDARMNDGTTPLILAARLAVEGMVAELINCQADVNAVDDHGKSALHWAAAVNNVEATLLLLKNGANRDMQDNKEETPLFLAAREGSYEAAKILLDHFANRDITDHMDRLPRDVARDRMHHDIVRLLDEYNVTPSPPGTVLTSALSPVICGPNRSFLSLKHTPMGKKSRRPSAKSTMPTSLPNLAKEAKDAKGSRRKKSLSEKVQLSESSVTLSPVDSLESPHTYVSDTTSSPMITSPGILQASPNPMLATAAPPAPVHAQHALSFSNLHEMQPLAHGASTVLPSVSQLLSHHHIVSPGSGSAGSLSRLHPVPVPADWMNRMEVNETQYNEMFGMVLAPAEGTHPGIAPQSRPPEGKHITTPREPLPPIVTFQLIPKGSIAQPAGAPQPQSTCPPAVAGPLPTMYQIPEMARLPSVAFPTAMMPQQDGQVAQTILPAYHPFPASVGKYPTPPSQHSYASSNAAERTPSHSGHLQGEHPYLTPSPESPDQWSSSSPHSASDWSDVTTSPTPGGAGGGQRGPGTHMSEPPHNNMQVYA

[6] = biological target: Pro-neuregulin-1, membrane-bound isoform (Homo sapiens) (UniProt Q02297); assay: NRG1 binders on small-molecule microarrays, primary screen, psychiatric disease protein project, biochemical, small-molecule microarray, fluorescence 635/667 (AID 1075); conditions: NRG1 binding, 635 nm fluorescence, higher = more signal;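 note: score combines 667 nm spot fluorescence with signal to noise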
Sequence of Pro-neuregulin-1, membrane-bound isoform (Homo sapiens) (Q02297 whole entry, looked up, the tested form may be a part, canonical isoform): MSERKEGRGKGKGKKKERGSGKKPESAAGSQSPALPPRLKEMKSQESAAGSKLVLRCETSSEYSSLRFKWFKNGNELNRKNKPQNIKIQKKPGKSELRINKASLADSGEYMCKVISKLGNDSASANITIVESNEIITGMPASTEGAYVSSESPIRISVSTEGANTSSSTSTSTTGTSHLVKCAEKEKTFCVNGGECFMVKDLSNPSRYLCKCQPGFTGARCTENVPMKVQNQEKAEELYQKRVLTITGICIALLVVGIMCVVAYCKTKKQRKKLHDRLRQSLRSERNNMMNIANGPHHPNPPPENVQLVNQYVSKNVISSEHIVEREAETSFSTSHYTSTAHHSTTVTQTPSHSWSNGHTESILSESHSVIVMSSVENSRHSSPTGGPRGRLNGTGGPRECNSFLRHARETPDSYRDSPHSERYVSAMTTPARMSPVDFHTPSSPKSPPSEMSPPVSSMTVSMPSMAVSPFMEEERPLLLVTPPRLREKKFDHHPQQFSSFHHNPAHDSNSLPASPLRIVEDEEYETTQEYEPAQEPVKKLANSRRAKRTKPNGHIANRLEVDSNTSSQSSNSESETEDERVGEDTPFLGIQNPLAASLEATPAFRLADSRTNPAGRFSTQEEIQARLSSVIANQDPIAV

[7] = test system: Neuregulin-1 EGF-like domain; assay: binders of neuregulin-1 EGF-like domain, primary screen, biochemical, small-molecule microarray, 635 nm fluorescence (AID 1081); conditions: small-molecule microarray binding, higher = more signal;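 note: binding of the protein to compounds printed on small-molecule microarray slides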
[8] = FRG1 promoter luciferase signal modulators, primary screen, FRG1 inhibition for FSHD, cell-based, C2C12 myotubes, firefly/Renilla luciferase, luminescence (AID 1084); conditions: higher = more signal, called active from +8 up or from −8 down
[9] = binders of probe aFST on microarray, primary screen, stem cell growth factor project, biochemical, small-molecule microarray, fluorescence 635/667 (AID 1086); conditions: higher = more signal;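 note: score merges 667 nm fluorescence with signal-to-noise of each printed compound spot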
[10] = binders of probe aHhip on microarray, primary screen, stem cell growth factor project, biochemical, small-molecule microarray, fluorescence 635/667 (AID 1087); conditions: higher = more signal;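 note: score merges spot fluorescence at 667nm with spot signal to noise ratio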

Compound	composite z-score [1]	composite z-score [2]	composite z-score [3]	composite z-score [4]	composite z-score [5]	composite z-score [6]	composite z-score [7]	z-score [8]	composite z-score [9]	composite z-score [10]
[N-]=[N+]=NCc1ccccc1[C@H]1OC(c2ccc(OCCCO)cc2)=N[C@@]1(CCS(=O)(=O)c1ccccc1)C(=O)NCCN1CCOCC1	-0.0144	-0.523	0.126	1.04	1.67	1.57	1.27	3.26 (inactive)	1.16	-0.0095
[N-]=[N+]=Nc1ccccc1C[C@@]1(C(=O)NCc2ccccc2)N=C(c2ccc(OCCCO)cc2)O[C@@H]1c1ccccc1	0.584	0.405	0.0421	1.05	1.46	0.794	0.747	-2.86 (inactive)	0.838	-0.0296
COc1ccc([Si](C)(C)[C@H]2[C@H](CC(=O)N(CCO)Cc3ccccc3)O[C@@]3(C(=O)N(Cc4cccc(N5CCCCC5=O)c4)c4ccccc43)[C@@H]2C)cc1	-0.4	1.12	-0.0557	0.141	0.262	0.535	0.907	-2.71 (inactive)	0.0417	-0.166
COc1ccc([Si](C)(C)[C@@H]2[C@@H](CC(=O)N3Cc4ccccc4C[C@H]3CO)O[C@]3(C(=O)N(Cc4ccc(I)cc4)c4ccccc43)[C@H]2C)cc1	-0.127	0.0826	-0.136	0.184	0.472	0.537	0.909	-2.83 (inactive)	0.259	-0.204
CC(C)Cc1ccc(CN2CC[C@@H](NC(=O)c3ccccc3)C2)cc1	0.0315	0.481	-0.176	-0.102	-0.859	0.638	-0.368	-0.623 (inactive)	-0.174	-0.13
CC(C)c1ccc(NN2C(C(O)C3CCCCC3)C=CC3C(=O)N(c4ccccc4)C(=O)C32)cc1 (stereo not given)	0.249	0.333	0.224	0.509	1.6	1.22	1	-1.09 (inactive)	1.62	0.142
CCCCN1CC=CC23O[C@@H]4C=CCCOC(=O)C4[C@H]2C(=O)N(CCO)[C@@H]3C1=O (stereo not given in full)	0.18	-0.881	-0.276	1.02	-1.29	-0.944	-0.397	-0.183 (inactive)	-1.01	0.176
CCCCN1CC=CC23O[C@@H]4/C=C\CCC(C)OC(=O)C4[C@H]2C(=O)N(CCO)[C@@H]3C1=O (stereo not given in full)	0.19	1.97	-0.117	-0.206	-0.722	0.19	1.12	-0.093 (inactive)	-0.14	-0.3
CN1C(=O)C2C=CC(C(O)COCc3ccccc3)N(Nc3ccc([N+](=O)[O-])cc3[N+](=O)[O-])C2C1=O (stereo not given)	0.0982	-0.0795	0.0952	0.475	0.172	0.0948	0.752	1.16 (inactive)	0.329	-0.167
CCCNC(=O)[C@@]1(Sc2ccc(C)cc2)CC(=O)N(Cc2cc(C(F)(F)F)cc(C(F)(F)F)c2)[C@@H]1c1ccc(CO)cc1	0.708	-0.332	-0.0363	0.0551	-0.608	-0.78	0.791	0.621 (inactive)	-0.486	-0.236
C=CCNC(=O)[C@H]1[C@@H]2C(=O)O[C@@H](c3ccccc3)[C@@H](c3ccccc3)N2[C@@H](c2ccc(OCCO)cc2)[C@]12C(=O)N(C(=O)OCCOC)c1ccc(C#CCNC(N)=O)cc12	0.141	0.275	-0.399	0.474	1.41	0.491	0.778	-0.988 (inactive)	0.942	-0.246
NCCCCCCNC(=O)[C@@H]1C[C@@H]2C(=O)NCC(=O)N2[C@@H]1c1cccc(OCCO)c1	0.403	0.641	0.047	0.847	1.2	0.982	1.22	0.726 (inactive)	0.543	0.385
COC(=O)C1(CC(C)C)C=C2C(=C(C)C(=O)C2C)CN1 (stereo not given)	1.72	0.126	0.317	-0.302	0.28	-0.304	0.641	2.36 (inactive)	1.58	1.43
CC1CC/C=C\[C@H]2OC34C=CCN(CCN5CCOCC5)C(=O)[C@H]3N(C(CO)C(C)C)C(=O)[C@@H]4C2C(=O)O1 (stereo not given in full)	-0.0695	0.949	-0.133	-0.528	-0.916	1.77	0.907	-0.363 (inactive)	-0.249	-0.069
CCCC[C@@H](O)C1=C(C)Cn2c(=O)n(-c3ccccc3)c(=O)n2[C@H]1CO	-0.571	-0.0827	-0.092	0.361	-0.362	-0.773	-0.151	-0.755 (inactive)	-0.378	0.0053
CCOC(=O)C[C@H]1[C@H](OC(=O)c2cc3ccccc3oc2=O)[C@@H](NC(=O)c2ccc(-c3ccccc3)cc2)c2cc(OCCCO)ccc2N1C(=O)Cc1ccc(OC)cc1	-0.428	0.0922	-0.0667	0.67	0.992	0.178	1.18	0.228 (inactive)	0.494	-0.132
C=C(CCCC)/C(=C/C[C@@H](OC(C)=O)c1ccc(OCCO)cc1)c1cc(C(=O)OC)ccc1OC	0.0062	0.982	-0.076	-0.314	-0.332	1.37	1.21	2.07 (inactive)	0.0501	-0.119
